# According to PubChem BioAssay AID875 (National Center for Advancing Translational Sciences (NCATS), 2007):
# Out of some 75,000 compounds screened, about 35 (0.05%) were called active. For the sample, actives were picked, then their nearest neighbours and some compounds at random. Unmarked numbers belong to inactive results. Calls follow the shape of the dose curve; as a rule, active = well fitted inhibition curve with a large enough effect; inconclusive = small, poorly fitted or top-dose-only effect; inactive = no such curve, though single readings can be large or run the other way.
# Molecular target: Breast cancer type 1 susceptibility protein (Homo sapiens) (UniProt P38398)
# Assay: qHTS Assay for Inhibitors of BRCT-Phosphoprotein Interaction (Green Fluorophore);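 as to activity change, negative = inhibition: plate controls were peptide without protein for full effect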
# Settings: BRCA1 BRCT-phosphopeptide binding, green fluorescence polarization; series mostly up to 76.9 µM; activity change, negative = inhibition: at the top concentration
# Description: NIH Molecular Libraries Screening Centers Network [MLSCN]
# NIH Chemical Genomics Center [NCGC]
# PI Name: Natarajan, Amarnath; University of Texas
# A complex of BRCT (C-terminal portion of BRCA1, MW ~35 kDa, His-tagged) and fluorescently labeled pBACH1 phosphorylated 10 aa peptide fragment of BACH1, a helicase implicated in DNA repair, is incubated with library members. Inhibitors of BRCT-pBACH1 binding are detected by a decrease in the fluorescence polarization (FP) of the fluorophore. In order to minimize the effect of fluorescence artifacts and to increase the overall robustness of the screen, the compound library members were incubated in separate reactions with fluorescein labeled probe-protein complexes. Protein and labeled probes were supplied by Dr. Amarnath Natarajan, Department of Pharmacology and Toxicology, University of Texas Medical Branch Galveston, TX.
# Assay Buffer: 16mM Na2HPO4, 4 mM NaH2PO4, 150 mM NaCl, 1 mM EDTA, 1 mM DTT, 0.02% NaN3, and 0.01% Tween 20 at pH 7.3.
# 100 nM labeled decapeptide/250 nM protein in columns 1, 2, 5 - 48. Titration of unlabeled decapeptide control (from 10 mM, then 1:2 dilution in duplicate) pin-transferred to column 2, rows 1 to 16. Column 1 is neutral.
# Three uL of reagents were dispensed to 1536-well Greiner black solid-bottom plates. Compounds and controls (23 nL) were transferred
# via Kalypsys PinTool. The plates were incubated for 12 min at room temperature, and then read on ViewLux (Perkin-Elmer) High throughput CCD imager using FITC for the fluorescein-labeled decapeptide probe polarization filter sets. During dispense, reagent bottles were kept submerged into 4 deg C water bath and all liquid lines were covered with aluminum foil to minimize probe and protein degradation. All screening operations were performed on a Kalypsys robotic system (Kalypsys, Inc., San Diego, CA) containing one RX-130 and two RX-90 anthropomorphic robotic arms. The timing and order of assay plates passing through the screening system were adjusted such that each compound library plate was assayed against the fluorescein- and rhodamine-labeled assay systems at immediately adjacent time points.
# Potency is read from the fitted curve at half-maximal effect.
# Sequence of Breast cancer type 1 susceptibility protein (Homo sapiens) (P38398 whole entry, looked up): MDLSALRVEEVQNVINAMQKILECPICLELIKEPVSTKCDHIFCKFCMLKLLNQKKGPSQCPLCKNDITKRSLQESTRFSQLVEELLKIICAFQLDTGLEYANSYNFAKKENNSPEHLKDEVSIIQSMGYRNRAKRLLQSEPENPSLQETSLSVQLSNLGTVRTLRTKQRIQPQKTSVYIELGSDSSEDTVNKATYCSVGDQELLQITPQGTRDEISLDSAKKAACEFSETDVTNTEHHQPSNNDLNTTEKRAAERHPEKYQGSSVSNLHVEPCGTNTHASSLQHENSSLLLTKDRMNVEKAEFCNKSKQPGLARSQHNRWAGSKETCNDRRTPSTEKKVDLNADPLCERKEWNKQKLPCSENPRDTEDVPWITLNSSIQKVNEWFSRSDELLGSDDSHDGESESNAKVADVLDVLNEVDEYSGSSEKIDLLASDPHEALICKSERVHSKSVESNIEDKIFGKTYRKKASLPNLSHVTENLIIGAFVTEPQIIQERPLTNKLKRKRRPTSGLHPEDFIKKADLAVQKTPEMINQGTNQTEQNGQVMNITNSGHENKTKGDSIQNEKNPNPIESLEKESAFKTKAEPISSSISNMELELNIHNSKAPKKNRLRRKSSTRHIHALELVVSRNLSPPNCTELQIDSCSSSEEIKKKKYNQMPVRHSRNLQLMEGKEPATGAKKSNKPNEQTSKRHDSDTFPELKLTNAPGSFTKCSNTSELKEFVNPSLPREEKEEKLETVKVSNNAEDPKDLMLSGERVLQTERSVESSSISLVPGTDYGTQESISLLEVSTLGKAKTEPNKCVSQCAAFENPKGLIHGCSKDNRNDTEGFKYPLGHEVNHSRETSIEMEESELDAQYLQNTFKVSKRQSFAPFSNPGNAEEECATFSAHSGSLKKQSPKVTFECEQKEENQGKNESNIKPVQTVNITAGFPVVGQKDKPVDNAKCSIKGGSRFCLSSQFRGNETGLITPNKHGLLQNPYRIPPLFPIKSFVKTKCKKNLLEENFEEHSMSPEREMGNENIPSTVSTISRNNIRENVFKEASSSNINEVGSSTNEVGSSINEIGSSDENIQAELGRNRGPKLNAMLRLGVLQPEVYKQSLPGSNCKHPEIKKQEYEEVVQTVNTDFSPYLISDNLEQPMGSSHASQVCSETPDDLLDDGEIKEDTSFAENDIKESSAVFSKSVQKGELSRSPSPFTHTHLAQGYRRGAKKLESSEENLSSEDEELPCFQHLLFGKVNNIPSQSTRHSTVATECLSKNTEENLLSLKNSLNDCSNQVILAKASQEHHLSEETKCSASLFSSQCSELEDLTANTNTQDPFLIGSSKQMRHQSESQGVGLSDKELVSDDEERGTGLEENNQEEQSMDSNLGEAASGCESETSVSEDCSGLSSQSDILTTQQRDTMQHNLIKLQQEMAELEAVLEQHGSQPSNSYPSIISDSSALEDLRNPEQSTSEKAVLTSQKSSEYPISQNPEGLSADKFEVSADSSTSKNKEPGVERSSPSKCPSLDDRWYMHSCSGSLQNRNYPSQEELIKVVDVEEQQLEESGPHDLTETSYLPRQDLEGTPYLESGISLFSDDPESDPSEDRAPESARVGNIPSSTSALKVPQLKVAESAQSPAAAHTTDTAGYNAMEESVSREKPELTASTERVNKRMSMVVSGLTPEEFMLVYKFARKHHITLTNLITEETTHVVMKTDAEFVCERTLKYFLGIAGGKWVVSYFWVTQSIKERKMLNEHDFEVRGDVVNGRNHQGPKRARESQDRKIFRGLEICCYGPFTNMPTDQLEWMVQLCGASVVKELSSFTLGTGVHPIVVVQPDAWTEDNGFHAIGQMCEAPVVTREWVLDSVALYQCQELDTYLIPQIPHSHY
Structure (SMILES),"activity change, negative = inhibition",Potency
C/C(=C\C(=O)c1ccccc1)Nc1cccc(O)c1,0.601%,
Cc1ccc(C(=O)Nc2ccccc2C(=O)NC2CCCCC2)cc1S(=O)(=O)N1CCOCC1,1.27%,
CCc1c(C)nc2cc(-c3cccs3)[nH]n2c1=O,2.29%,
CCCCCOC(=O)NCCOC(=O)Nc1ccc(C(=O)OCC)cc1,-3.13%,
O=C(CN1CCN(C(=O)c2ccco2)CC1)Nc1ccc(Cl)c(C(F)(F)F)c1,2.17%,
FC(F)(F)c1cc(-c2cccs2)nc(NCc2ccco2)n1,-4.7%,
Cc1cc(C(=O)Nc2c(C)n(C)n(-c3ccccc3)c2=O)cs1,-7%,
CCn1ncc(Br)c1C(=O)Nc1cc(C)ccc1F,-0.796%,
CCC(=O)c1ccc(OCC(O)CN2CCN(c3cccc(C(F)(F)F)c3)CC2)cc1 (stereo not drawn),-3.1%,
O=C(NC1CCCC1)c1ccc(Br)s1,-2.61%,
COc1ccc(OC)c(CN2C(=O)CCC2(C)C(=O)NC2CCCCCC2)c1 (stereo not drawn),0.0804%,
CCNS(=O)(=O)c1ccc(NC(=O)Nc2cccc(OC)c2)cc1,0.136%,
O=C(c1cnccn1)N1CCC2(CCN(Cc3cc(C(F)(F)F)cc(C(F)(F)F)c3)CC2)CC1,0.461%,
CCSc1nc2c(c(=O)[nH]1)C(c1cccnc1)C(C(=O)OC(C)C)=C(C)N2 (stereo not drawn),-0.428%,
CCOc1ccc(NC(=O)Nc2cc(C)ccc2OC)cc1,-0.177%,
O=C(NCCSc1ccccc1)c1ccco1,0.586%,
Cc1cc(N=CC2=C(O)CCCC2=O)no1,0.2%,
Cn1cccc1C(=O)N1CCC[C@@]2(CCN(Cc3nccs3)C2)C1,-1.08%,
COc1ccc2c(c1)C=CC1(O2)N(CCO)c2ccccc2C1(C)C (stereo not drawn),7.47%,
COc1ccc2c(=O)cc(-c3ccccc3)oc2c1O,-2.2%,
Cc1ccc2nc(NC3=NCN(CCc4ccccc4)CN3)nc(C)c2c1,-1.27%,
Cc1cc(C)cc(OCc2nnc(SCC(=O)OC3CCCCC3)o2)c1,-1.6%,
COc1cc([C@H]2c3cc4c(cc3[C@@H](O[C@@H]3O[C@H]5CO[C@@H](C)O[C@]5(O)C[C@H]3O)[C@@H]3COC(=O)[C@H]23)OCO4)cc(OC)c1O,-3.38%,
CC(=O)N(Cc1cccs1)C1CCOC(C)(C)C1 (stereo not drawn),-1.07%,
CCc1c(O)nc(SCC(=O)N2CCCCC2)n(-c2ccccc2C)c1=O,-0.89%,
Cc1c(S(=O)(=O)O)oc2c1C(=O)C(=O)c1c-2ccc2c1CCCC2(C)C,,31.6 µM (active)

Structure (SMILES),"activity change, negative = inhibition",Potency
FC(F)(F)c1ccc(CN2C[C@@H]3C(c4ccccc4)C4(c5ccccc5)CC3(C4)[C@H]2c2ccccc2)cc1 (stereo partly drawn),2.27%,
Cn1c(=O)c2c(ncn2CC(=O)N2CCN(c3ccccc3)CC2)n(C)c1=O,-2.15%,
COc1ccc(C2C3=C(CC(C)(C)CC3=O)Oc3ncn4nc(-c5cccnc5)nc4c32)cc1OC (stereo not drawn),-0.0734%,
CCOc1cc(S(=O)(=O)NCc2ccc3c(c2)OCO3)ccc1F,0.095%,
COc1ccc(-c2nc3cnc(OC)nc3n(Cc3ccc(F)cc3)c2=O)cc1,-2.13%,
O=S(=O)(/C=C/c1ccccc1)NCCc1ccccn1,-2.8%,
COc1ccccc1CNC(=O)C1CCN(S(C)(=O)=O)CC1,-0.664%,
Cc1cc(/C=N/n2cnnc2)c(C)n1-c1cccc(C(=O)O)c1,-0.794%,
CCN(CC)CCNC(=O)Cn1cnc2sc(C)c(S(=O)(=O)N3CCOCC3)c2c1=O,-0.894%,
COC(=O)[C@@H]1C[C@@]2(O)[C@H](O)[C@H](O)[C@H](O)C[C@H]2N1CC1CCCCC1,-2.7%,
Nc1ccc2c3c(cccc13)C(=O)NC2=O,,12.6 µM (active)
O=C(O)C1CCN1C1CCCCC1 (stereo not drawn),-0.829%,
Cc1n[nH]c(C)c1S(=O)(=O)N1CCCC(C(=O)NCC2COc3ccccc3O2)C1 (stereo not drawn),-1.37%,
COc1cccc([C@H]2Oc3ccc(OC)cc3/C(=N\OCC[C@@H]3C=C[C@H](OC(C)=O)[C@H](COC(C)=O)O3)[C@@H]2O)c1,1.43% [at 15.4 µM],
COc1ccc(Cl)cc1S(=O)(=O)N1CCN(CC(=O)C(C)(C)C)CC1,-0.719%,
CCCCCn1c(SCCC(C)C)nc2c1c(=O)[nH]c(=O)n2C,-2.32%,
CC(=O)c1nc(N2C(=O)C3CC=C(C)CC3C2=O)sc1C (stereo not drawn),0.509%,
CCn1c(CNC(=O)c2ccc(OC)c(OC)c2)nnc1SCC(=O)Nc1ccccc1,-1.99%,
O=C(C(Cc1ccccc1)n1cccc1)N1CCN(C2CCCCC2)CC1 (stereo not drawn),0.978%,
Cc1sc2c(c1C)c(=O)n(-c1ccccc1)c1nncn21,-0.541%,
Cc1ccc(NC(=O)CN2CCC3(O)CCCCC3C2c2ccc3c(c2)OCO3)c(C)c1 (stereo not drawn),-4.21%,
CCOc1ccc(OCC)c(NC(=O)CN(C)S(=O)(=O)c2cccc3nsnc23)c1,0.0132%,
Cn1c(=O)n(C)c2cc(CNc3ccc(N4CCOCC4)c(C(=O)O)c3)ccc21,1.12%,
O=C(CN1C(=O)CSc2ncccc21)N1CCOCC1,0.57%,
Cc1cn(COC/C=C/c2ccccc2)c(=O)[nH]c1=O,1.28%,
O=C(Nc1ccc(S(=O)(=O)N2CCCC2)cc1Cl)C1=COCCO1,0.643%,

Structure (SMILES),"activity change, negative = inhibition",Potency
CC(=O)Nc1ccc(S(=O)(=O)N2CCSCC2)cc1,0.335%,
COC(=O)c1ccc(C23CC4(C2)[C@H](CN(Cc2cccnc2)[C@@H]4c2ccccc2)C3c2ccc(Cl)nc2)cc1 (stereo partly drawn),-1.12%,
OCCCN1c2ccccc2Nc2nnc(-c3ccccc3)cc21,inactive,
Cc1cccc2c3c(ccc12)C1=C(C(=O)C3=O)C(C)CO1 (stereo not drawn),-7.86%,
CCCCOc1ccc(-c2nnc(-c3ccco3)o2)cc1,0.772%,
COc1cccc(CNC(=O)C2CCN(S(=O)(=O)c3cccc4cccnc34)CC2)c1,-0.134%,
COc1cc2c(cc1O)C(SC)=NC(C)(C)C2,-1.19%,
Cc1cnc(CNc2cc(-c3c(C)noc3C)ncn2)cn1,-3.11%,
C(=C\c1ccccc1)/CSc1nnc(-c2cccnc2)n1Cc1ccco1,-0.527%,
O=[n+]1c2c(n([O-])c3cc(Br)ccc31)CCC2,-1.52%,
CC1CCN(c2nc3c(c(=O)[nH]c(=O)n3C)n2CCCc2ccccc2)CC1,4.69%,
CCCC(=O)N1c2ccc(-c3csc(N)n3)cc2CC1C (stereo not drawn),-1.31%,
Cc1ccccc1OCC(=O)Nc1ccc(N2CCN(C(=O)C(C)C)CC2)c(Cl)c1,-0.753%,
O=C1NC(c2ccncc2)Nc2sc3c(c21)CCCC3 (stereo not drawn),1.19%,
COCc1nc2ccccc2n1Cc1ccccc1Br,-0.882%,
CCOC(=O)CN1C(=O)C(O)(CC(=O)c2ccccn2)c2ccccc21 (stereo not drawn),-0.714%,
CN1CCc2nc(-c3ccccc3)c(-c3ccccc3)cc2C1,-0.939% [at 15.4 µM],
COC(=O)[C@@H]1C[C@@]2(O)[C@@H](O)[C@@H](O)[C@@H](O)C[C@H]2N1Cc1ccc(C)s1,-3.88%,
CCc1nc(Nc2ccc3nccnc3c2)c2oc3ccccc3c2n1,4.22%,
Cn1cnc2c1c(=O)n(Cc1c(Cl)cccc1Cl)c(=O)n2C,1.6%,
C=CCSc1nc2c(c(=O)[nH]1)C(C(C)C)C(C#N)=C(N)O2 (stereo not drawn),-0.716%,
CCCOc1cccc(C(=O)Nc2nnn(CCC)n2)c1,-2.09%,
CCC/C(O)=C1\C(=O)CC(C)(C)CC1=Nc1ccccc1OC,-1.06%,
Cc1ccc(C)c(N2CCN(S(=O)(=O)c3ccc4c(c3)oc(=O)n4C)CC2)c1,1.05%,
CCC1=C(OC(=O)N(CC)CC)N2C(=O)OC(=NCC3CC3)[C@]2(C)[C@H]2C1=CC[C@H]1C(=O)N(CC(=O)OC)C(=O)[C@H]12,-1.73%,
OCc1n[nH]c(CO)n1,-3.47%,

Structure (SMILES),"activity change, negative = inhibition",Potency
COc1ccc(-c2oc3cc(OC)ccc3c2C(=O)c2ccc(C#N)cc2)cc1,0.239%,
CCOC(=O)/C=c1\s/c(=C\c2ccccc2OC)c(=O)n1CC(=O)N1CCOCC1,-0.845%,
CCN1C(=O)c2cccc3c(N)ccc1c23,-1.28%,
O=C(CCC(=O)N1CCN(S(=O)(=O)c2ccccc2)CC1)NC1CCCc2ccccc21 (stereo not drawn),-0.237%,
COC(=O)c1cc(NC(=O)CN2CCC(C(N)=O)(N3CCCCC3)CC2)cc(C(=O)OC)c1,-2.28%,
COc1ccc(S(=O)(=O)NC(CC(=O)NCc2ccccc2OC)c2ccco2)cc1 (stereo not drawn),-1.17%,
O=C(c1cc(C(F)(F)F)cc(C(F)(F)F)c1)N1CCC2(CCCN(Cc3ccncc3)C2)CC1,-0.118%,
Cn1c(N)c(C(=O)COC(=O)c2cc(C(F)(F)F)nc3c(C(F)(F)F)cccc23)c(=O)n(C)c1=O,-3.55%,
Cc1ccc(S(=O)(=O)c2c(N)n(C)c3nc4ccccc4nc23)cc1,3.01%,
COC(=O)c1ccc(CN(c2ccccc2OC)S(=O)(=O)c2cccs2)o1,-0.914%,
C=CCn1c(COc2ccccc2C)nnc1SCC(=O)O,-0.75%,
COc1ccccc1-c1nc(NCc2cccs2)c2ccccc2n1,0.498%,
CCOC(=O)c1cc2n(c1C)-c1ccccc1C2=O,-2.66%,
CCOC(=O)Nc1ccccc1N1C(=O)c2ccccc2C1=O,-2.15%,
c1ccc(-c2noc(-c3cccs3)n2)nc1,-2.54%,
CC1=C(C(=O)Nc2ccccc2)C(c2cccs2)C(C#N)=C(SCC#N)N1 (stereo not drawn),32.1%,
CCOC(=O)C1=C(CNC2CCCCC2)NC(=O)NC1c1cc(C)ccc1C (stereo not drawn),0.587%,
O=P(c1ccc2c(c1)OCCO2)(N1CCOCC1)N1CCOCC1,-1.91%,
CN(C)CCOC(=O)C(c1ccccc1)C1(O)CCCC1 (stereo not drawn),-1.8% [at 3.08 µM],
CS(=O)(=O)c1ccc2nc(NC(=O)C3C4C=CC(C4)C3C(=O)O)sc2c1 (stereo not drawn),-1.62%,
CC1CN(C(=O)CN2C(=O)NC(C)(c3ccccc3)C2=O)CC(C)O1 (stereo not drawn),1.73%,
Cc1cc2nc3c(=O)[nH]c(=O)nc-3n(C[C@H](O)[C@H](O)[C@H](O)CO)c2cc1C,,7.94 µM (active)
CCOc1ccccc1N(CC(=O)NC1CCCCC1)C(=O)CCCC(=O)Nc1ccccn1,-1.87%,
O=C(NCc1ccc(Cl)cc1)c1cc2c(nc3sccn32)s1,-0.656%,
Cc1ccc(S(=O)(=O)N2CCC(C(=O)N[C@@H](C)C(=O)NCCc3ccccc3)CC2)cc1,-2.76%,
